Screening data: PubChem, several laboratories
Shown are actives, neighbours in structure and some others; about 6.7% of the full set was active somewhere.
BoNT A protease: BoNT/A light chain protease inhibitors, primary screen, biochemical, flow cytometry, MLPCN library | AID 588499, 2011 | Botulinum neurotoxin type A light chain protease (Clostridium botulinum A str. ATCC 3502) | 0.17% of 360,000 active | inhibition, % at 10 µM | multiplex microsphere protease substrate cleavage; further: plate controls were buffer without enzyme for full effect and enzyme alone for no effect
Anthrax LF prot: Bacillus anthracis LF protease inhibitors, primary screen, biochemical, multiplex microsphere, MLPCN library; inhibition, % at 10 µM; multiplex microsphere protease cleavage assay; 0.12% of 360,000 active; Lethal factor (Bacillus anthracis), P15917; further: plate controls were buffer without enzyme for full effect and enzyme alone for no effect
Bead autofluor: compound fluorescence in toxin protease inhibitor counterscreen; compound autofluorescence counterscreen, microsphere flow cytometry; active compounds read high; fluorescence intensity (no concentration beside the values); 3.1% of 360,000 active; AID 624483; in the data active means fluorescence intensity above about 16000; inconclusive means no clear call, values can overlap the other calls
Mtb FBA inh: Mtb FBA enzyme inhibitors, primary screen, biochemical, fluorescence, strain H37Rv; 2.3% of 360,000 active; inhibition, % at 1 µM; Fructose-bisphosphate aldolase (Mycobacterium tuberculosis (strain ATCC 25618 / H37Rv)), …; purified M. tuberculosis FBA, fluorescence read-out; in the data active means inhibition above about 27%;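 further: 0% = vehicle and 100% = reference inhibitor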
Target sequence (P9WQA3 whole entry, looked up): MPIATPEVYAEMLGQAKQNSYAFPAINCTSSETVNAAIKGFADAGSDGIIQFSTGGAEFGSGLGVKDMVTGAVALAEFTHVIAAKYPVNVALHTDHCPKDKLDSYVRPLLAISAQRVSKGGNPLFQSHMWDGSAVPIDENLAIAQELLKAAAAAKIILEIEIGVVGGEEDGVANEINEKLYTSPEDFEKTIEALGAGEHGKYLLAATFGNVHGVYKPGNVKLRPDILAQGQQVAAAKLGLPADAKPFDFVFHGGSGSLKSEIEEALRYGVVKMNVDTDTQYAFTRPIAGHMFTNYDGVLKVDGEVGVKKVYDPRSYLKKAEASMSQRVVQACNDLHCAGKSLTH
BoNT F protease: BoNT/F light chain protease inhibitors, primary screen, biochemical, flow cytometry, MLPCN library | Multiplex microsphere protease cleavage assay | inhibition, % at 10 µM | 0.22% of 360,000 active | Botulinum neurotoxin type F light chain protease (Clostridium botulinum) | AID 588497, 2011; in the data active means inhibition above about 35%, passing the limit was not always enough; inconclusive means no clear call, values can overlap the other calls; further: plate controls were buffer without enzyme for full effect and enzyme alone for no effect
GDH-TPI inh: GDH-TPI coupling enzyme inhibitors, primary screen, artefact control for M. tuberculosis FBA inhibitor project, biochemical, absorbance, full deck. AID 588335, 2011. GDH-TPI coupled enzyme counterscreen, NADH absorbance. 1.2% of 360,000 active. inhibition, % at 4.8 µM; in the data active means inhibition above about 30%;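 further: 0% = DMSO wells and 100% = wells lacking the enzyme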
* = called active by the depositor; ? = inconclusive; . = no result given. Unless noted, no stated cut-off is given here; in the data, active means inhibition above about 30%; inconclusive means no clear call, values can overlap the other calls; inactive means below that.

SMILES	BoNT A protease	Anthrax LF prot	Bead autofluor	Mtb FBA inh	BoNT F protease	GDH-TPI inh
COc1ccc(OC)c(NC(=O)C2CCN(c3ncccn3)CC2)c1	1	-4	19922*	0	-1	-13
Cc1nc2cc(C(=O)O)ccc2s1	0	-10	15665	-3	-3	8
O=C(NCCCn1ccnc1)/C(=C/c1cccs1)NC(=O)c1ccco1	-1	0	4241	2	3	-3
O=C(c1ccco1)N1CCN(Cc2nc3ccccc3c(=O)n2-c2ccc(F)cc2)CC1	1	-9	22917*	1	-1	7
Cc1ccc2nc3c(cc(C(=O)NCc4ccccc4)c(=N)n3CCCn3ccnc3)c(=O)n2c1	2	-5	5416	131*	-6	11
CCOC(=O)c1c(-c2ccccc2)nc2cc(C)ccn12	0	-8	4233	1	-2	9
COc1ccc2c(c1)C(C1=C(O)CC(C)(C)CC1=O)C1=C(CC(C)(C)CC1=O)O2 (stereo not drawn)	-4	-4	24480*	2	-4	8
COc1ccc(C(=O)O)cc1S(=O)(=O)N1CCCc2ccccc21	2	-5	3121	2	5	3
Cc1cc(C)n(-c2cc(Cl)cc(Cl)c2)c(=O)c1C#N	0	-2	3141	0	7	15
Nc1c(C(=O)Nc2ccc(F)cc2)sc2nc(-c3ccco3)ccc12	19	10	4062	22	-1	11
COc1ccccc1C1SCCN1S(C)(=O)=O (stereo not drawn)	0	-5	2481	1	8	-3
Nn1c(SCC(=O)NCCC2=CCCCC2)nnc1C1CCCCC1	1	-3	3819	-2	1	-8
COC(=O)c1cnc(SC)nc1C	?	0	20134*	0	0	2
CC1CC(C)CN(C(=O)Cn2c(=O)n(CCCCC(=O)NC3CCCC3)c(=O)c3ccccc32)C1 (stereo not drawn)	0	2	3620	1	37*	7
CC(=O)Nc1ccc(N=Nc2ccccc2)cc1	0	-2	2103	-4	-8	36*
CC(=O)c1ncnn1CC(=O)c1ccc(Cl)cc1Cl	-2	2	22669*	-3	-1	-6
Cc1ccc(CNC(=O)C2CCCCC2C(=O)O)cc1 (stereo not drawn)	?	-7	21599*	-2	1	10
COc1ccc(/C(C#N)=C/c2ccccn2)cc1	3	-15	4388	24	?	32*
Cc1cc(C)n(CC(C)NC(=O)c2cc(COc3ccc(F)c(F)c3)on2)n1 (stereo not drawn)	1	2	5852	-1	2	3
S=c1nc(-c2ccccc2)[nH]n1-c1ccccc1	-5	-3	25268*	-1	-6	4
CCCNc1sc(S(=O)(=O)CCC)nc1S(=O)(=O)c1ccc(C)cc1	0	-3	4361	-2	-2	-3
COc1ccc(Cn2c(-c3ccc(OC)c(O)c3)nc3ccccc32)cc1O	0	-1	2048	5	1	5
COc1cc(/C=N/NC(=O)c2ccc(O)cc2)ccc1OCC(=O)Nc1cccc([N+](=O)[O-])c1	2	8	3574	1	11	28
Cc1onc(-c2ccccc2Cl)c1C(=O)Nc1cccc(-c2nc3ncccn3c2C)c1	0	-8	8034	175*	11	26
CCN1C(=O)c2c(C)nc3ccccc3c2C1=O	-1	-3	20844*	0	0	5
SMILES	BoNT A protease	Anthrax LF prot	Bead autofluor	Mtb FBA inh	BoNT F protease	GDH-TPI inh
CS(=O)(=O)N1CCN(c2ccccc2NC(=O)Nc2cccc(Cl)c2)CC1	0	-10	2834	1	13	10
CC(C)Sc1nc2c(c(=O)[nH]c(=O)n2C)n1C	0	3	2449	1	-6	0
CC(=O)Nc1ccc(S(=O)(=O)NCCC(=O)NNC(=O)c2ccncc2)cc1	-1	-2	6074	-1	-1	1
CCOC(=O)C1CCN(C(=S)Nc2cc(OC)c(OC)cc2C(=O)OC)CC1	0	1	20685*	1	1	6
Cc1cc(/C=C(\C#N)C(=O)O)c(C)n1-c1ccc(Br)cc1	0	-7	4447	0	-3	32*
COc1cc(/C=C(\C#N)C(=O)Nc2cccc(C(=O)O)c2)ccc1OCc1ccc(F)cc1	0	-3	5725	0	0	36*
CCn1c(CSc2nc3ccccc3s2)n[nH]c1=S	-2	-1	20748*	1	-3	-8
CCOC(=O)CCCCCC(=O)Nc1ccc2c(c1)CC(=O)N([C@@H](C)CO)C[C@@H](C)[C@@H](CN(C)C(=O)Nc1ccc(C(F)(F)F)cc1)O2	0	-6	2789	0	-4	-2
CC(/C=C/c1ccccc1)=N/NC(=O)c1cnccn1	-1	8	9642	3	-3	24
COC(=O)c1cn(C)c2ccc(S(=O)(=O)N3CCCC3)cc2c1=O	2	-5	20045*	-1	1	3
COc1ccc(-c2nc(NCCN(C)C)nc3ccsc23)c(C)c1	0	-5	3924	6	-15	16
CCOC(=O)N1CCN(Cc2nc3c(c(=O)n(C)c(=O)n3C)n2CCCc2ccccc2)CC1	2	-3	20078*	0	3	-10
CC(=C/c1ccco1)/C=N/NC(=O)Cc1cccn1C	0	-3	2308	-1	0	25
O=C1C2=C(SCCS2)C(=O)N1c1ccccc1	4	0	19116*	0	7	0
CC1(C)Cc2nc(Cl)c(C#N)cc2CO1	0	5	3589	0	4	-1
CSc1nc2ccccc2c(=O)n1N	-1	-3	10853	-2	-5	0
Cc1ccc(-c2cc(=O)[nH][nH]2)c(C)c1	1	-1	22424*	-1	1	0
Cc1ccc(-c2nn3c(C)nnc3c3ccccc23)cc1S(=O)(=O)NC(C)(C)CO	-1	-7	4198	1	-6	1
c1ccc(CNc2c3ccccc3nc3ccccc23)cc1	-3	11	3188	26	13	11
CCOC(=O)c1cnc(-n2nc(C)cc2C)nc1NC(C)c1ccccc1 (stereo not drawn)	0	-2	16140*	4	-3	8
CCC(C)(C)n1nnnc1C(c1cc2cc(OC)c(OC)cc2[nH]c1=O)N1CCc2ccccc21 (stereo not drawn)	-4	2	24005*	11	-6	25
